Bioassay records: PubChem, National Center for Advancing Translational Sciences (NCATS)
DT40 TDP1 no CPT: qHTS for Inhibitors of human tyrosyl-DNA phosphodiesterase 1 (TDP1): qHTS in cells in absence of CPT. DT40 Tdp1-/- hTDP1 cells, no CPT, ATP luminescence, 48 h. Potency, µM (doses to about 46.2 µM), for inactives: at the highest dose activity change, negative = growth inhibition, usual class: inhibitors. 420,000 tested, 15% active. AID 686978, 2013; note: nearly all actives have a fitted effect of over 55% in size
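Chicken DT40 Tdp1-/- cells stably complemented with human TDP1 were seeded at 400 cells/well with DMSO in place of 20 nM camptothecin. After compound pinning, cells grew at least 48 hr at 37 °C; viability read by CellTiter-Glo luminescence.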
Gal4-VP16 FLuc: counter-screen for ROR gamma inhibitors: Gal4-VP16 reporter | Drosophila S2 Gal4-VP16 UAS-luciferase, luminescence, 20 h | Potency, µM (series often up to 53.6 µM), inactives show at the highest dose activity, negative = inhibition, actives largely listed as inhibitors | 310,000 tested, 3.5% active | AID 2546;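 note: Gal4-VP16 expression switched on by copper sulfate through the metallothionein promoter; nearly all actives have a fitted effect of over 50% in size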
ALOX12 inh: blocks human arachidonate 12S-lipoxygenase | P18054 | purified 12hLO, xylenol orange hydroperoxide absorbance | Potency, µM (series often up to 108 µM), without a hit: at the highest dose activity change, negative = inhibition, most hits filed as inhibitors | 580,000 tested, 1.1% active | AID 1671190
Target sequence (P18054 whole entry, looked up): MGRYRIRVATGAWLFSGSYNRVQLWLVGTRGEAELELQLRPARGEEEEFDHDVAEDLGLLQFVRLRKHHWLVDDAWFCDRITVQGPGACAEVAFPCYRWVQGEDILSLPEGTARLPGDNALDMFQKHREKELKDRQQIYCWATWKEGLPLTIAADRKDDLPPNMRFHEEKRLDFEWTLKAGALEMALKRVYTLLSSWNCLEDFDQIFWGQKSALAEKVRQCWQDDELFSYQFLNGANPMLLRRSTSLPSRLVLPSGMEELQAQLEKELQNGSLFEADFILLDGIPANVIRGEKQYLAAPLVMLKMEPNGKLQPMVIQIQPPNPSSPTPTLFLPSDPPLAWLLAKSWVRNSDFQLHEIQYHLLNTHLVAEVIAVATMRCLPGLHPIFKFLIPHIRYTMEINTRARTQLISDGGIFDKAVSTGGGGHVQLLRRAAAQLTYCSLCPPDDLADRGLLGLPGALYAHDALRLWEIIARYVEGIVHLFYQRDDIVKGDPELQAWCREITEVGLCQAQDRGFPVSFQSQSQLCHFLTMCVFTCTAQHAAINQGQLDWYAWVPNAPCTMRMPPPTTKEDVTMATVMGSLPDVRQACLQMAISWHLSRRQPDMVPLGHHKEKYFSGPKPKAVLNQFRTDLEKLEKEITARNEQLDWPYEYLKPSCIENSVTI
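Purified human 12hLO (150 nM final) in 25 mM Hepes, 0.01% Triton X-100, pH 7.0 was preincubated 15 min at room temperature with compound. Then 40 uM arachidonic acid was added, 30 min. Hydroperoxide was read by Fe-XO absorbance ratio 573/405 nm.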
RORg inh: blocks mouse ROR gamma transcriptional activity | Potency, µM (series often up to 53.6 µM), for the others: at the top dose activity change, negative = inhibition, most hits filed as inhibitors | P51450 | 310,000 tested, 5.4% active | AID 2551 | Drosophila S2 Gal4-RORgamma UAS-luciferase reporter, 20 h; note: nearly all actives have a fitted effect of over 60% in size
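Schneider cells (Drosophila), stable Gal4 DBD–ROR gamma + UAS-luc; 1 hr cmpd preincubation; Cu2+ induction 700 uM final; 20 hr ambient; luminescence.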
ELG1 DNA repair: ELG1-dependent DNA repair inhibition | HEK293T ELG1-luciferase reporter, luminescence, 16 h; DNA damage induced by 5-fluorouridine | Potency, µM (series often up to 46.1 µM), inactives show top-dose activity change, negative = inhibition, hits mostly inhibitors | 330,000 tested, 2.3% active | AID 504467; note: nearly all actives have a fitted effect of over 55% in size
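DMSO vehicle served as the neutral condition. Each well held 2,000 cells given 5-fluorouridine plus compound; after 16 hr at 37 °C/5% CO2, ONE-Glo was added and luciferase measured 30 min later.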
DT40 TDP1 CPT: growth inhibition of DT40 Tdp1-/-;hTDP1 cells with camptothecin (screen for TDP1 inhibitors); chicken DT40 Tdp1-/-;hTDP1 cells + 20 nM CPT, ATP luminescence, 48 h; 420,000 tested, 12% active; Potency, µM (highest dose often 46.2 µM), for inactives: at the top dose activity change, negative = growth inhibition, actives largely listed as inhibitors; note: nearly all actives have a fitted effect of over 55% in size
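Cell growth measured by CellTiter-Glo luminescence after a minimum 48 h, 37 C compound exposure with 20 nM CPT in Tdp1-knockout DT40 cells stably expressing hTDP1, seeded 400/well; qHTS titration format.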
Active calls of the source: *; u = inconclusive; x = no result given; [ ] = dose if it differs, or a comment. This is a sample that favours compounds with a hit; in the whole collection about 15% have one here. Calls come from the whole dose curve; as a rule, active = well fitted curve in the direction sought with a large enough effect; inconclusive = small, poorly fitted or top-dose-only effect, or another doubt; inactive = no such curve, though single readings can be large; an effect the other way counts as inactive or inconclusive. % is set by controls: 0 for no effect and ±100 for the full control effect; potency is the fitted concentration of half-maximal effect.

SMILES	DT40 TDP1 no CPT	Gal4-VP16 FLuc	ALOX12 inh	RORg inh	ELG1 DNA repair	DT40 TDP1 CPT
COC(=O)c1ccc(NC(=O)C(=O)NCCc2sc3nc(-c4ccc(OC)cc4)nn3c2C)cc1	-23.1%	x	-21.3%	x	x	7.3%
COc1ccc(CNC(C)=O)cc1	x	x	22.8%	x	x	x
NC(=O)CN1CCN(c2nc3ccccc3nc2NS(=O)(=O)c2cccc(Cl)c2)CC1	x	x	21.1%	x	x	x
CNC(=S)N1CCN(c2nc(-c3ccc(Cl)cc3)cs2)CC1	20.6µM*	u	-20.6%	-101.4%	-5.7%	u
COc1ccc(NCc2cc3cc4c(cc3n(CC(=O)Nc3ccc(F)cc3F)c2=O)OCO4)cc1	14.6µM*	x	13.2%	x	x	6.51µM*
COc1cccc(CNC(=O)Cn2c(=O)nc3n2C(=O)N(c2ccccc2)C3)c1	x	x	5.8%	x	x	x
O=S(=O)(Nc1cccc2c1CCCC2)c1cc(F)ccc1F	x	x	-0.7%	x	x	x
CCN1CCN(c2ccc(S(=O)(=O)N3CCCCC3)cc2NC(=O)C(C)Oc2ccc(F)cc2)CC1 (centres undefined)	18.4µM*	x	44.7µM*	x	u	18.4µM*
Cc1cccc(C(=O)N2CCC3(CCCCO3)CC2)c1	x	x	5.2%	x	x	x
CN1CCN(C(c2ccc(C(F)(F)F)cc2)c2ccc3cccnc3c2O)CC1 (centres undefined)	8.2µM*	1.58µM*	17.8µM*	3.16µM*	-2.0%	8.2µM*
CCOC(=O)N1CCN(C2=C(NS(=O)(=O)c3ccccc3)C(=O)c3ccccc3C2=O)CC1	u	-11.3%	1.7%	-37.6%	-14.2%	13µM*
CCOc1ccccc1N(CC(=O)Nc1ccc(OC)cc1OC)S(=O)(=O)c1ccccc1	25.9µM*	4.4%	13.4%	21.2%	16.4µM*	u
CNC(=O)c1c(NC(=O)Cc2coc3ccc(C)cc23)sc2c1CCCC2	18.4µM*	x	2.5%	x	x	u
CCCNC(=O)C1(C)CCCN(Cc2ccc3ccccc3c2)C1 (centres undefined)	23.1µM*	x	2.9%	x	x	u
O=C(Cn1c(=O)oc2ccccc21)NCC1Cn2cccc2C(=O)N1Cc1cccnc1 (centres undefined)	x	x	61.7%	x	x	x
CN(C)C(=O)CN1C(=O)CO[C@H](c2ccc(NC(=O)c3ccccc3)cc2)[C@H]1CO	x	x	40.6%[176 µM]	x	x	x
CC(C)(C)SCCNC(=O)c1ccc(Cl)c([N+](=O)[O-])c1	16.4µM*	-10.8%	-20.1%	u	u	u
COc1ccc(N(CC(=O)Nc2cc(OC)ccc2OC)S(=O)(=O)c2c(C)nn(C)c2C)cc1	u	1.7%	40.0%	-12.9%	-7.0%	20.6µM*
Cc1ccc2nc(-c3ccccc3)c(Cc3ccsc3)n2c1	16.4µM*	x	-4.5%	x	x	14.6µM*
COC(=O)c1cccc(CSc2nc3ccccc3[nH]2)c1	16.4µM*	u	-5.2%	30.6%	u	u
FC(F)C(F)(F)Oc1cccc(Nc2nccn3c(-c4cccc5cccnc45)cnc23)c1	23.1µM*	x	u	x	x	25.9µM*
Cc1sc2nc(C(C)C)nc(SCC(=O)N3CCN(C(=O)c4ccco4)CC3)c2c1C	u	7.5%	-3.4%	-6.2%	18.4µM*	u
CC(C)N1C(=O)[C@@H]2[C@@H](CCN2C(=O)CSCC(=O)O)N(Cc2cccc(F)c2)C1=O	x	x	35.5µM*	x	x	x
Cc1cccc(C)c1OCC(=O)Nc1ccccc1C(=O)O	x	x	-22.7%	x	x	x
Cc1ccc(C)c(NS(=O)(=O)c2ccc(OCC(=O)NCc3ccco3)cc2)c1	23.1µM*	14.9%	13.9%	6.6%	u	u
SMILES	DT40 TDP1 no CPT	Gal4-VP16 FLuc	ALOX12 inh	RORg inh	ELG1 DNA repair	DT40 TDP1 CPT
O=C1CC2CCCC(C1)N2[S+](=O)([O-])c1ccccc1	x	x	21.1%[176 µM]	x	x	x
CCc1ccccc1NC(=O)CSc1nnc2[nH]c(=O)c(Cc3ccc(C)cc3)nn12	x	x	-0.3%	x	x	x
Cc1ccc(-n2nc(C)c3c(C)c(CCC(=O)NCc4ccco4)c(C)nc32)cc1	u	-13.6%	14.3%[57.4 µM]	-31.6%	23.1µM*	23.1µM*
CCN1CCN(CCNC(=O)C2CCCN(c3nc4cccnc4s3)C2)CC1 (centres undefined)	x	x	1.1%	x	x	x
CC(=O)NCc1ccc(S(=O)(=O)N2CCN(c3ccccn3)CC2)cc1	-12.3%	11.9%	-3.7%	18.8%	2.8%	-28.4%
COc1ccc(C(=O)Oc2c(Sc3ccccc3)c(C)nn2-c2ccccc2)c(OC)c1	u	x	u	x	x	18.4µM*
Cn1c(=O)c2c(nc(NCCc3ccc(F)cc3)n2Cc2ccccc2Cl)n(C)c1=O	x	x	6.9%	x	x	x
O=C(NCc1ccco1)c1ccc2c(c1)N(Cc1cccc(Cl)c1)C(=O)c1ccccc1S2=O (centres undefined)	u	x	-35.4%	x	x	u
CCn1c(=O)c2cc(C(=O)N3CCN(c4cccc(Cl)c4)CC3)sc2c2ccccc21	23.1µM*	x	0.0%	x	x	14.6µM*
O=C(CCC1CCCN(Cc2cnc(-c3ccccc3)s2)C1)Nc1ccccc1F (centres undefined)	x	x	6.2%	x	x	x
